Several values for one entry are separate records, joined by “and”; a condition that tells them apart may be missing. Equal entries are not always repeated. About 83,000 compounds went through this panel and 20% of them were active in at least one assay; those are over-represented in the sample as a whole.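 How to read the values: 0–100, growth inhibition (40 = 60% inhibited); 0, no net growth; -100 to 0, cell death (-40 = 40% of starting cells died; -100 = all dead).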 Activity calls are given as the source filed them. Rule for the calls: active = growth percent below 10; inactive = the rest.
Key:
Test in all cases: NCI-60 one-dose screen, 48 h (100 = growth as untreated, 0 = no growth, -100 = all killed)
Settings in all cases: 10 µM unless noted
DU-145 prostate = test system: DU-145 prostate
K-562 leukemia = test system: K-562 leukemia
MALME-3M melanoma = test system: MALME-3M melanoma
MDA-MB-231 breast = test system: MDA-MB-231 breast
RXF 393 renal = test system: RXF 393 renal
SF-268 CNS = test system: SF-268 CNS
SF-295 CNS = test system: SF-295 CNS
SF-539 CNS = test system: SF-539 CNS
UACC-257 melanoma = test system: UACC-257 melanoma
M14 melanoma = test system: M14 melanoma

Compound | growth (DU-145 prostate) | growth (K-562 leukemia) | growth (MALME-3M melanoma) | growth (MDA-MB-231 breast) | growth (RXF 393 renal) | growth (SF-268 CNS) | growth (SF-295 CNS) | growth (SF-539 CNS) | growth (UACC-257 melanoma) | growth (M14 melanoma)
N#CCCc1ccccc1 | 119% (inactive) | 108% (inactive) | 113% (inactive) | 107% (inactive) | 114% (inactive) | 106% (inactive) | 108% (inactive) | 96.2% (inactive) | 95% (inactive) | 106% (inactive)
C[C@H](O)CCC(=O)c1ccoc1 | 100% (inactive) | 96.5% (inactive) | 106% (inactive) | 108% (inactive) | 99.4% (inactive) | 98.9% (inactive) | 107% (inactive) | 102% (inactive) | 99.5% (inactive) | 108% (inactive)
CC(C)COC(=O)Cc1ccccc1 | 115% (inactive) | 109% (inactive) | 94.4% (inactive) | 120% (inactive) | 102% (inactive) | 104% (inactive) | 111% (inactive) | 97.5% (inactive) | 104% (inactive) | 103% (inactive)
CC(C)c1cccc(C(C)C)c1O | 109% (inactive) and 116% (inactive) | 92.8% (inactive) and 104% (inactive) | 95.7% (inactive) and 91.8% (inactive) | 114% (inactive) and 107% (inactive) | 109% (inactive) | 110% (inactive) and 97.7% (inactive) | 101% (inactive) and 103% (inactive) | 115% (inactive) and 97.4% (inactive) | 100% (inactive) | 109% (inactive) and 111% (inactive)
c1ccc2c(c1)sc1ccccc12 | 110% (inactive) | 105% (inactive) | 84% (inactive) | 93.8% (inactive) | 107% (inactive) | 109% (inactive) | 101% (inactive) | 93.9% (inactive) | 109% (inactive) | 94% (inactive)
Clc1ccc(COC(Cn2ccnc2)c2ccc(Cl)cc2Cl)c(Cl)c1 (stereo not given) | 76.8% (inactive) and 69.8% (inactive) | 25.5% (inactive) and 13.7% (inactive) | 56.1% (inactive) and 75.3% (inactive) | 49.5% (inactive) and 66.9% (inactive) | 72.1% (inactive) and 10.9% (inactive) | 70.2% (inactive) and 77.8% (inactive) | 30.4% (inactive) and 51.3% (inactive) | 80.4% (inactive) and 70.1% (inactive) | 61.2% (inactive) and 48% (inactive) | 29.2% (inactive)
CC12CCC3C4CCC(=O)C=C4CCC3C1CC1CC(=O)OC12 (stereo not given) | 112% (inactive) | 95.5% (inactive) | 103% (inactive) | 97.6% (inactive) | 110% (inactive) | 98% (inactive) | 103% (inactive) | 101% (inactive) | 80.7% (inactive) | 104% (inactive)
C[C@]12CCc3nc(-c4ccc(O)c(O)c4)sc3C1=CC[C@@H]1[C@@H]2CC[C@]2(C)C(=O)CC[C@@H]12 | 75.3% (inactive) | 56% (inactive) | 62.9% (inactive) | 56% (inactive) | 91.2% (inactive) | 81.5% (inactive) | 104% (inactive) | 56.4% (inactive) | 91.4% (inactive) | 63.1% (inactive)
O=c1c2ccccc2nc(-c2ccccc2Cl)n1-c1nnc(C(F)(F)F)s1 | 56.8% (inactive) | 11.4% (inactive) | -11.5% (active) | 52.3% (inactive) | 38.9% (inactive) | 38.8% (inactive) | 12% (inactive) | 19.7% (inactive) | 30% (inactive) | 35.1% (inactive)
O=[N+]([O-])c1cc(Cl)c(Cl)cc1Cl | 111% (inactive) and 121% (inactive) | 114% (inactive) and 110% (inactive) | 115% (inactive) and 126% (inactive) | 99.7% (inactive) and 124% (inactive) | 142% (inactive) and 111% (inactive) | 105% (inactive) and 114% (inactive) | 97.8% (inactive) and 112% (inactive) | 82.4% (inactive) and 102% (inactive) | 80.1% (inactive) and 111% (inactive) | 102% (inactive) and 114% (inactive)
CCCCCCCCCCCCCCCC[N+](C)(C)C | -91.4% (active) and 15.9% (inactive) | -70% (active) and 9.42% (active) | -76.5% (active) and 13.8% (inactive) | -76.5% (active) and -8.58% (active) | -31.9% (active) | -57.5% (active) and -3.48% (active) | -65.5% (active) and 10.1% (inactive) | -67.3% (active) and -8.94% (active) | 61.2% (inactive) | -87.8% (active) and -43.2% (active)
C#Cc1cccc(Nc2nc(Cl)nc3cc(NC(=O)CF)ccc23)c1 | 98.1% (inactive) | 28% (inactive) | 70.5% (inactive) | 64.5% (inactive) | 100% (inactive) | 87.8% (inactive) | 71.9% (inactive) | 89.1% (inactive) | 88.7% (inactive) | 48.3% (inactive)
C#COc1cccc(Nc2ncnc3cc(NC(=O)CF)ccc23)c1 | 76.1% [6.25 µM] (inactive) | 7.01% [6.25 µM] (active) | 60.9% [6.25 µM] (inactive) | 50.9% [6.25 µM] (inactive) | 84.4% [6.25 µM] (inactive) | 51.8% [6.25 µM] (inactive) | 29.9% [6.25 µM] (inactive) | 29.3% [6.25 µM] (inactive) | 40.4% [6.25 µM] (inactive) | 18.7% [6.25 µM] (inactive)
COc1cc2c(cc1OC)-c1c3c(cc4c1[C@@H](C2)N(C)CC4)OCO3 | 45.3% (inactive) | 13.1% (inactive) | 54.3% (inactive) | 55.1% (inactive) | 35.2% (inactive) | 50.5% (inactive) | 51.6% (inactive) | 34.1% (inactive) | 35.5% (inactive) | 54.9% (inactive)
O=C(O)C(O)c1ccc(Cl)cc1 (stereo not given) | 112% (inactive) and 109% (inactive) | 118% (inactive) | 110% (inactive) and 102% (inactive) | 96.8% (inactive) and 119% (inactive) | 88.5% (inactive) and 122% (inactive) | 110% (inactive) and 101% (inactive) | 101% (inactive) and 116% (inactive) | 97.5% (inactive) and 118% (inactive) | 109% (inactive) and 91.8% (inactive) | 99.9% (inactive) and 104% (inactive)
CCC(Br)(CC)C(=O)NC(N)=O | 107% (inactive) | 105% (inactive) | 106% (inactive) | 121% (inactive) | 114% (inactive) | 102% (inactive) | 97.7% (inactive) | 89.9% (inactive) | 104% (inactive) | 102% (inactive)
O=P(O)(Nc1ccccc1)Nc1ccccc1 | 97% (inactive) | 51.9% (inactive) | 94.3% (inactive) | 109% (inactive) | 93.9% (inactive) | 102% (inactive) | 96.1% (inactive) | 91.6% (inactive) | 89.3% (inactive) | 88.4% (inactive)
Cc1ccc(P(=O)(O)O)cc1 | 116% (inactive) | 98.9% (inactive) | 96% (inactive) | 98.6% (inactive) | 98.8% (inactive) | 109% (inactive) | 100% (inactive) | 94.2% (inactive) | 103% (inactive) | 104% (inactive)
C/C(=C\c1ccn(-c2ccc(N)c(C(F)(F)F)c2)n1)[C@@H]1C[C@@H]2O[C@]2(C)CCC[C@H](C)[C@H](O)[C@@H](C)C(=O)C(C)(C)[C@@H](O)CC(=O)O1 | -12.7% (active) | 11.9% (inactive) | 51.7% (inactive) | 22.8% (inactive) | 8.01% (active) | 36% (inactive) | 15.1% (inactive) | -8.5% (active) | 64.3% (inactive) | 21.7% (inactive)
CC(=O)Nc1nc2c(s1)C1=CC[C@H]3[C@@H]4CC[C@H](OC(C)=O)[C@@]4(C)CC[C@@H]3[C@@]1(C)CC2 | 72.1% (inactive) | 35.1% (inactive) | 66.5% (inactive) | 80.3% (inactive) | 7.7% (active) | 58.4% (inactive) | 29.4% (inactive) | 14% (inactive) | 79.2% (inactive) | 39.7% (inactive)
O=c1[nH]c(=O)n(Cl)c(=O)n1Cl | 142% (inactive) | 109% (inactive) | 106% (inactive) and 110% (inactive) | 99.1% (inactive) and 113% (inactive) | 114% (inactive) and 120% (inactive) | 108% (inactive) and 136% (inactive) | 101% (inactive) and 114% (inactive) | 106% (inactive) and 92.5% (inactive) | 99.5% (inactive) and 117% (inactive) | 103% (inactive) and 98.4% (inactive)
CNC(=O)O/N=C(\SC)C(=O)N(C)C | 117% (inactive) | 89.2% (inactive) | 117% (inactive) | 110% (inactive) | 105% (inactive) | 105% (inactive) | 113% (inactive) | 103% (inactive) | 103% (inactive) | 102% (inactive)
ClC1OC(Cl)(Cl)C(Cl)(Cl)OC1(Cl)Cl (stereo not given) | 114% (inactive) | 98.1% (inactive) | 97.5% (inactive) | 105% (inactive) | 110% (inactive) | 108% (inactive) | 109% (inactive) | 91% (inactive) | 99.5% (inactive) | 98.1% (inactive)
